Source: PubChem BioAssay (National Center for Advancing Translational Sciences (NCATS))
Sampled rows, rich in hits. Any-hit rate of the full collection: about 7.5%.
Rab9 prom act: activators of Rab9 promoter | Huh7 Rab9 promoter-luciferase reporter, luminescence, 24 h | Potency, µM (doses to about 9.22 µM), for inactives: at the top dose activation, negative = inhibition, hits mostly activators | 320,000 tested, 2.8% active; also: % of control where 0% means no effect; nearly all actives have a fitted effect of over 60% in size
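Stable Rab9-luc Huh7, 1500 cells/well, 2 h settle; cmpd in DMSO, 24 h, 37 °C/5% CO2; luciferase reagent 10 min RT; luminescence.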
FLuc modulator: firefly luciferase modulation, counter-screen for miR-21 project; P08659; purified FLuc, Km substrates, luminescence inhibition; Potency, µM (top dose mostly 57.5 µM), without a hit: top-dose activity change, negative = inhibition, actives largely listed as inhibitors; 360,000 tested, 6.9% active; AID 588342;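 also: plate controls were vehicle for no effect and reference inhibitor for full effect; nearly all actives have a fitted effect of over 55% in size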
Target sequence (P08659 whole entry, looked up): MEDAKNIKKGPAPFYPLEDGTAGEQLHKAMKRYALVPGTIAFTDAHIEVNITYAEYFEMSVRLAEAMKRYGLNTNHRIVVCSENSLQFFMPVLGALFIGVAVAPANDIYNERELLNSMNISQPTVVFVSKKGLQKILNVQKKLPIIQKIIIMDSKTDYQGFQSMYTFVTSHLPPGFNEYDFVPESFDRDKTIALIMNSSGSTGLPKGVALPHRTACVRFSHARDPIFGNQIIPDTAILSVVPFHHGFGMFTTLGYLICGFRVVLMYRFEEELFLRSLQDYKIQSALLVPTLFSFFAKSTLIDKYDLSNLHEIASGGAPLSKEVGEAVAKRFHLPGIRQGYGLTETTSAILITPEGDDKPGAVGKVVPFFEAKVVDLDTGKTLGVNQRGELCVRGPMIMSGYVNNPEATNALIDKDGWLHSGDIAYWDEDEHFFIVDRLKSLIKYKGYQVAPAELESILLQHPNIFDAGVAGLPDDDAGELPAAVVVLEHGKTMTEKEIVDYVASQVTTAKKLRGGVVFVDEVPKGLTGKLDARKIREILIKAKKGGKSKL
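Purified P. pyralis luciferase, 10 nM final, with Km-level 10 uM D-luciferin and 10 uM ATP in 50 mM Tris acetate pH 7.5, 10 mM Mg acetate, 0.01% Tween-20, 0.05% BSA; 6-point qHTS titration about 60 µM downward; luminescence read.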
SMN2 splice enh: enhancers of SMN2 splice variant expression. Potency, µM (titrated, usually from 46.1 µM), for the others: at the highest dose activity change, positive = activation, usual class: activators. 210,000 tested, 2.8% active. HEK293 SMN2-luciferase splicing reporter, luminescence, 30-36 h; also: % of control where 0% means no effect; nearly all actives have a fitted effect of over 55% in size
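qHTS luciferase splicing reporter: luminescence rises when SMN2 exon 7 is included in transfected HEK293 cells. Compound exposure lasted 30-36 h at 37C, with 4.5 mM final sodium butyrate as control, followed by a ONE-Glo read.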
KinaseGlo FLuc: counter-screen: inhibitors of Kinase-Glo firefly luciferase; Q27757; Kinase-Glo luciferase, ATP luminescence, 8 min; Potency, µM (doses to about 38.3 µM), for inactives: at the highest dose activity change, negative = inhibition, actives largely listed as inhibitors; 200,000 tested, 0.28% active; AID 1379; also: % is scaled to controls: 0 for no effect and ±100 for the full control effect; nearly all actives have a fitted effect of over 60% in size
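Substrate mix (final 50 mM imidazole pH 7.2, 50 mM KCl, 7 mM MgCl2, 10 uM ATP, 0.01% Tween 20, 0.05% BSA) plus pin-tool compound, then Kinase-Glo detection mix; 8 min ambient, luminescence read.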
NPC1 promoter act: activators of NPC1 promoter. Huh7 NPC1 promoter luciferase reporter, 24 h. Potency, µM (highest dose often 9.22 µM), for inactives: at the top dose activation, usual class: activators. 320,000 tested, 2.4% active. AID 485313; also: % of control where 0% means no effect; nearly all actives have a fitted effect of over 60% in size
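Luminescence from an NPC1 promoter-driven luciferase reporter in stably transfected Huh7 cells was measured after 24 h compound treatment at 37 °C, followed by 10 min ambient incubation with luciferase detection reagent.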
ELG1 genotoxic: induces genotoxicity in HEK293T cells with luciferase-tagged ELG1; HEK293T ELG1-luciferase reporter, luminescence, 16 h; Potency, µM (titrated, usually from 46 µM), inactives show at the top dose activity change, positive = activation, actives largely listed as activators; 330,000 tested, 1.3% active; also: % of control where 0% means no effect; nearly all actives have a fitted effect of over 60% in size
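HEK293T cells expressing luciferase-tagged ELG1 were exposed to compound or DMSO vehicle for 16 hr at 37 °C and 5% CO2. Luciferase activity was then measured with ONE-Glo after 30 min at room temperature.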
* = called active by the depositor; [ ] = remark or other dose. Calls follow the shape of the dose curve; as a rule, active = well fitted curve in the direction sought with a large enough effect; inconclusive = small, poorly fitted or top-dose-only effect, or another doubt; inactive = no such curve, though single readings can be large; an effect the other way counts as inactive or inconclusive. Potency is read from the fitted curve at half-maximal effect.

For COc1ccc(/C=N/N=C/c2ccc(OC)c(OC)c2)cc1OC the results were Rab9 prom act -1.0%, FLuc modulator -0.7%, SMN2 splice enh 1.7%, KinaseGlo FLuc 1.5%, NPC1 promoter act 0.5% and ELG1 genotoxic -0.3%.
Screening C(=C\c1nc(-c2ccccc2)oc1Nc1ccc2ccccc2c1)/c1ccccc1 returned SMN2 splice enh 7.1% and KinaseGlo FLuc 1.5%.
`CNC(=O)c1ccc(-c2ccc(F)cc2)s1` gave Rab9 prom act inconclusive, FLuc modulator 9.53µM*, SMN2 splice enh inconclusive, KinaseGlo FLuc -8.9%, NPC1 promoter act inconclusive and ELG1 genotoxic 18.4µM*.
COc1ccc(-n2c(C)cc(/C=C3\SC(=S)N(Cc4ccco4)C3=O)c2C)cc1 was read as Rab9 prom act inconclusive, FLuc modulator inconclusive, SMN2 splice enh 0.8%[1.84 µM], KinaseGlo FLuc -3.0%, NPC1 promoter act 17.8% and ELG1 genotoxic 2.5%.
For Cc1ccc(CCNC(=O)c2ccc(NC3=NC4CS(=O)(=O)CC4S3)cc2)cc1 (stereo not drawn) the results were Rab9 prom act 0.5%, FLuc modulator 0.4%, NPC1 promoter act -0.5% and ELG1 genotoxic 1.9%.
`C[C@@H]1CN(CCCn2c3ccccc3c3ccccc32)C[C@H](C)N1` gave Rab9 prom act -1.8%, FLuc modulator -1.4%, KinaseGlo FLuc 1.8% and NPC1 promoter act 0.9%.
`CNC(=O)c1cc2cc(OC)ccc2oc1=O` gave Rab9 prom act 15.5%, FLuc modulator -6.9%, SMN2 splice enh -7.9%, KinaseGlo FLuc 1.4%, NPC1 promoter act -0.8% and ELG1 genotoxic 3.2%.
`CCN1CCN(c2cc(C)c3cc(NC(=O)CCC(=O)N4CCN(c5ccccc5)CC4)ccc3n2)CC1` gave Rab9 prom act 2.0%, FLuc modulator inconclusive, NPC1 promoter act -4.9% and ELG1 genotoxic -3.0%.
For O=c1cc(CN2CC(O)Cc3ccc4ccccc4c32)nc2sccn12 (stereo not drawn) the results were Rab9 prom act 1.2%, FLuc modulator 4.2%, SMN2 splice enh 4.8%, KinaseGlo FLuc 1.2%, NPC1 promoter act 3.1% and ELG1 genotoxic -5.5%.
Cc1cccc2nc(CSc3ccc(Cl)cc3)cn12 was read as Rab9 prom act 2.24µM*, FLuc modulator 9.53µM*, SMN2 splice enh 11.2µM*, KinaseGlo FLuc -6.0%, NPC1 promoter act 3.16µM* and ELG1 genotoxic inconclusive.
`O=C(CSc1nccc(=O)[nH]1)c1cc2ccccc2o1` gave Rab9 prom act 3.6%, FLuc modulator 15.1µM*, NPC1 promoter act -4.1% and ELG1 genotoxic 10.2%.
`Cc1ccccc1Cn1cc(NC(=O)c2cc(C3CC3)on2)cn1` gave Rab9 prom act inconclusive, FLuc modulator 19µM*, NPC1 promoter act inconclusive and ELG1 genotoxic -11.4%.
For Cc1noc(C)c1NC(=O)N(C)C[C@@H]1Oc2ccc(NC(=O)C3CCCCC3)cc2C(=O)N([C@@H](C)CO)C[C@H]1C the results were ELG1 genotoxic 3.3%.
For C=CCn1c(=S)sc2c(=O)[nH]cnc21 the results were Rab9 prom act -1.0%, FLuc modulator 2.5%, NPC1 promoter act -6.0% and ELG1 genotoxic -5.9%.
For Cc1nnc(NC(=O)C(=O)c2cc(C)n(-c3ccc(C)c(C)c3)c2C)s1 the results were FLuc modulator -7.5%.
Cc1cccc(/C(N)=N/OC(=O)C23CC4CC(CC(C4)C2)C3)c1 was read as Rab9 prom act inconclusive, FLuc modulator 4.26µM*, SMN2 splice enh -30.0%, KinaseGlo FLuc -5.9%, NPC1 promoter act 19.3% and ELG1 genotoxic inconclusive.
For COC(=O)C1C(=O)c2c([nH]c(C(=O)OC3CCCC3)c2C)CC1C (stereo not drawn) the results were FLuc modulator 2.39µM*, SMN2 splice enh 14.1µM* and KinaseGlo FLuc 13.1%.
`Cc1ccccc1Cn1c(COc2ccc(Cl)cc2)nc2ccccc21` gave FLuc modulator inconclusive and SMN2 splice enh 16.4%.
For O=C(CSc1ncccc1C(=O)O)c1cccc(C(F)(F)F)c1 the results were Rab9 prom act inconclusive, FLuc modulator 23.9µM*, SMN2 splice enh inconclusive, KinaseGlo FLuc 4.3%, NPC1 promoter act 19.0% and ELG1 genotoxic inconclusive.
For O=C(CN1C(=O)NC2(CCCC2)C1=O)OCc1ccccc1F the results were Rab9 prom act 2.7%, FLuc modulator -1.8%, NPC1 promoter act -3.1% and ELG1 genotoxic 0.7%.
`O=C(N/N=C/c1cccc(NC(=O)c2ccc(Cl)cc2)c1)c1ccc(O)cc1` gave Rab9 prom act 3.98µM*, FLuc modulator 1.35µM*, NPC1 promoter act 2.51µM* and ELG1 genotoxic -2.1%.
`CN(C(=O)Cn1cnc2onc(-c3ccc(F)cc3)c2c1=O)c1ccccc1Cl` gave FLuc modulator -7.6%.
`COc1ccccc1C(=O)Nc1nc2ccccc2s1` gave Rab9 prom act inconclusive, FLuc modulator 0.107µM*, NPC1 promoter act 2.24µM* and ELG1 genotoxic inconclusive.
COc1ccccc1NC(=O)c1ccc2nc(C)sc2c1 was read as Rab9 prom act inconclusive, FLuc modulator inconclusive, NPC1 promoter act 3.98µM* and ELG1 genotoxic 6.8%.
For O=C(COC(=O)C1CC1)Nc1ccc(OC(F)F)cc1 the results were Rab9 prom act -0.3%, FLuc modulator inconclusive, SMN2 splice enh -6.0%, KinaseGlo FLuc -1.6%, NPC1 promoter act 0.4% and ELG1 genotoxic 10.5%.
Cc1ccc(Sc2cnc3ccccc3n2)cc1 was read as Rab9 prom act 3.55µM*, FLuc modulator 6.75µM*, SMN2 splice enh inconclusive, KinaseGlo FLuc -0.1%, NPC1 promoter act inconclusive and ELG1 genotoxic 2.59µM*.
For Nc1ccc(N2CCOCC2)cc1C(F)(F)F the results were Rab9 prom act -1.8%, FLuc modulator -2.3%, SMN2 splice enh -5.0%, KinaseGlo FLuc 0.5%, NPC1 promoter act -1.3% and ELG1 genotoxic 9.0%.
`Cc1ccc(NC(=O)CC2Nc3ccccc3NC2=O)cc1Cl` (stereo not drawn) gave Rab9 prom act 23.4%, FLuc modulator 23.9µM*, SMN2 splice enh -5.2%, KinaseGlo FLuc 1.8%, NPC1 promoter act 14.6% and ELG1 genotoxic inconclusive.
`CCS(=O)(=O)c1ccc2oc(Nc3ccccc3Br)nc2c1` gave Rab9 prom act 2µM*, FLuc modulator 9.53µM*, NPC1 promoter act 2.51µM* and ELG1 genotoxic 10.3µM*.
For O=C(CN1CCN(C(=O)c2ccc(-c3nc4ccccc4s3)o2)CC1)Nc1ccc(F)cc1 the results were Rab9 prom act 25.0%, FLuc modulator 16.9µM*, NPC1 promoter act 21.3% and ELG1 genotoxic -4.9%.
`Cc1cccc(C)c1NC(=O)CS(=O)CC(=O)NCC1OCCc2ccccc21` (stereo not drawn) gave Rab9 prom act -1.6%, FLuc modulator -0.2%, SMN2 splice enh 3.5%, KinaseGlo FLuc -0.3%, NPC1 promoter act -8.6% and ELG1 genotoxic 0.9%.
